Here are results for 30 compounds from PubChem BioAssay (NCATS).

Structures are written as SMILES. Inconclusive results are not listed. Activity calls are given as the source filed them. Calls follow the shape of the dose curve; as a rule, active = well fitted curve in the direction sought with a large enough effect; inconclusive = small, poorly fitted or top-dose-only effect, or another doubt; inactive = no such curve, though single readings can be large; an effect the other way counts as inactive or inconclusive.

Assay [1] concerns the target Luciferin 4-monooxygenase (Photinus pyralis) (UniProt P08659). The assay is described as follows: Biochemical firefly luciferase enzyme assay for NPC (AID 624030). Also: nearly all actives have a fitted effect of over 70% in size. Also: potency is read from the fitted curve at half-maximal effect. Particulars: purified P. pyralis luciferase, luminescence, 5 min; series mostly up to 58.6 µM. The method in brief:
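Purified P. pyralis luciferase at 10 nM in 50 mM Tris Acetate (final), luminescence read within 5 minutes of enzyme addition to compounds. Activity normalised to PTC124 versus DMSO; concentration-response curves classed by r2, magnitude and activity.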

Assay [2] has as its target Voltage-gated inwardly rectifying potassium channel KCNH2 (Homo sapiens) (UniProt Q12809). The assay is described as follows: qHTS Assay for Small Molecule Inhibitors of the Human hERG Channel Activity (AID 588834).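 Also: lower thallium flux fluorescence means stronger hERG block; nearly all actives have a fitted effect of over 50% in size.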 Also: potency is read from the fitted curve at half-maximal effect. Particulars: U2OS BacMam hERG, FluxOR thallium flux fluorescence; series mostly up to 46.1 µM. In a few lines: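 U2OS cells BacMam-transduced with hERG, 2000 cells/well, compound ~10 min at 37 °C before stimulation buffer. FluxOR thallium flux fluorescence read kinetically on FDSS; decrease indicates block; AC50 from Hill fits.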
(qHTS replaces the single test concentration by a dilution series.)

The nature of assay [3]: S16 Schwann cell viability assay (CellTiter-Glo assay) (AID 624031).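 Also: cellular ATP luminescence as a viability measure; nearly all actives have a fitted effect of over 70% in size.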 Particulars: S16 rat Schwann cells viability, 24 h; series mostly up to 57.5 µM. The method in brief:
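Native S16 rat Schwann cells in DMEM/10% FBS without phenol red were incubated overnight, then exposed to compounds for 24 h at 37 °C/5% CO2. Viability was read as ATP luminescence (CellTiter-Glo), normalized to no-cell wells and DMSO (0%).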
In general terms: In ATP-based viability assays light output follows the ATP content of the culture.

Assay [4] is described as follows: S16 Schwann cell PMP22 intronic element firefly luciferase assay (AID 624032). Also: nearly all actives have a fitted effect of over 30% in size. Also: potency is read from the fitted curve at half-maximal effect. The settings on record: S16 rat Schwann cells, PMP22 element FLuc, 24 h; series mostly up to 57.5 µM. The method in brief:
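Rat S16 Schwann cells stably carrying firefly luciferase driven by a PMP22 intronic element, in 10% FBS, treated 24 h at 37 C. ONE-Glo luminescence normalized to PTC124 control and DMSO (0%); curves classed by r2, magnitude and activity.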

Sequence of Luciferin 4-monooxygenase (Photinus pyralis) (P08659 whole entry, looked up): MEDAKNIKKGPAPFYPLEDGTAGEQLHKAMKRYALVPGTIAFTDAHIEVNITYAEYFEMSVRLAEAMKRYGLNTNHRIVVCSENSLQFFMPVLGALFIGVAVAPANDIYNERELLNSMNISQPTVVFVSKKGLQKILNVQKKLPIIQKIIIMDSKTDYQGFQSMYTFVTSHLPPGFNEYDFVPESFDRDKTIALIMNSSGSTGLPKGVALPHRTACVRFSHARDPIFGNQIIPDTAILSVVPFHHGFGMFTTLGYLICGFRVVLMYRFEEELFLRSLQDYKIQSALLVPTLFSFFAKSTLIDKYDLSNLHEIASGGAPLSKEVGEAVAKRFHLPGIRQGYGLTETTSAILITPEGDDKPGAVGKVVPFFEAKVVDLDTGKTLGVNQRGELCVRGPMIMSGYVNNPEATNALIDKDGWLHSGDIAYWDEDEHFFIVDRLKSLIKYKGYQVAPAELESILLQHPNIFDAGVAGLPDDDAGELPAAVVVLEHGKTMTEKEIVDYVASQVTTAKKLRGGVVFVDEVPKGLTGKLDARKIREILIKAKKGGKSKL
Sequence of Voltage-gated inwardly rectifying potassium channel KCNH2 (Homo sapiens) (Q12809 whole entry, looked up): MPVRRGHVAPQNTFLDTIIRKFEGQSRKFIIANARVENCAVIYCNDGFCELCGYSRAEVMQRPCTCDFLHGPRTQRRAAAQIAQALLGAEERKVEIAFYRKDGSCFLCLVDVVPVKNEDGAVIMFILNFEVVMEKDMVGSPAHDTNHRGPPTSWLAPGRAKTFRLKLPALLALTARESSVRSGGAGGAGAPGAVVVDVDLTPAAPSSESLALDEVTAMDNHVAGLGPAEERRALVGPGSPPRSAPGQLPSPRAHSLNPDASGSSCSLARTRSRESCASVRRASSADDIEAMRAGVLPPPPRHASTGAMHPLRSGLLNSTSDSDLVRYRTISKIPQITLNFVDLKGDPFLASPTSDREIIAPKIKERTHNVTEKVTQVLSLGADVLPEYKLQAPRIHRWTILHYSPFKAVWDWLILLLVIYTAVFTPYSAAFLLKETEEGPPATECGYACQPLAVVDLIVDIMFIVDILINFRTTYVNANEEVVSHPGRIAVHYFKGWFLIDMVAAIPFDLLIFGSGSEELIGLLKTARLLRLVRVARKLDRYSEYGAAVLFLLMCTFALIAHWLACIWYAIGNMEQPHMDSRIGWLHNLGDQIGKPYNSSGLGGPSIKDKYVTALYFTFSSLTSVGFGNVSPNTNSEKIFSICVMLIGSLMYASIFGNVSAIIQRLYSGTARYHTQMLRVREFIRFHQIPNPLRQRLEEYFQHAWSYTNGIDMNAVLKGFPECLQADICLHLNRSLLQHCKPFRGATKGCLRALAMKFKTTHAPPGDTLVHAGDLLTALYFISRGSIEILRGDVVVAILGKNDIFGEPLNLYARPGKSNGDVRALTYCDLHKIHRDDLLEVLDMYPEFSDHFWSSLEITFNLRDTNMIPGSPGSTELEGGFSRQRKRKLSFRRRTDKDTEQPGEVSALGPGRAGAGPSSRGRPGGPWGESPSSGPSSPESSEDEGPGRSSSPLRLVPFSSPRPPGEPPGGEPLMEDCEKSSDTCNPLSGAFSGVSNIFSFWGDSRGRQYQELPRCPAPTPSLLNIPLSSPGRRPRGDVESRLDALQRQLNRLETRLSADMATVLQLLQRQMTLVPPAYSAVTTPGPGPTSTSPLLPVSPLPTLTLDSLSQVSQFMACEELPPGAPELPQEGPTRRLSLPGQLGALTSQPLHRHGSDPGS

Regarding `COc1cc([C@@H]2c3cc4c(cc3[C@@H](O)C3COC(=O)C32)OCO4)cc(OC)c1O` (stereo not given in full), the Potency result in assay [1] is “inactive”.

In the case of `C[C@@H](N)Cc1cnc[nH]1`, in assay [2], the Potency entry was “inactive”.

On to `NC(N)=NOCCC(N)C(=O)O` (stereo not given), for which the Potency result in assay [2] was “inactive”.

On to `NC1=NC(=O)N2CC12` (stereo not given), for which the Potency entry in assay [2], in assay [1], in assay [3] and in assay [4] was “inactive” in each case.

For `CN[C@@H]1C[C@@H](c2ccc(Cl)c(Cl)c2)c2ccccc21`, the Potency in assay [2] was 12.6 µM (active). Besides, the Potency entry in assay [1] is “inactive”.

In the case of `S=C(SSC(=S)N1CCCCC1)N1CCCCC1`, the Potency in assay [1] was 8.09 µM (active).

Take `Cc1ccc(Cl)c(O)c1`: the Potency result in assay [1], in assay [3] and in assay [4] was “inactive” throughout.

For the compound `C[C@]12N[C@H](Cc3ccccc31)c1ccccc12`, the Potency result in assay [2] and in assay [1] was “inactive” each time.

In the case of `O=C(Nc1ccc(Oc2ccc(Cl)cc2)c(Cl)c1)c1cc(I)cc(I)c1O`, in assay [4], the Potency is 10.2 µM (active).

Take `CN1C2CCC1CC(OC(=O)c1cc(Cl)cc(Cl)c1)C2` (stereo not given): the Potency in assay [2] was 3.55 µM (active). Moreover, in assay [1], the Potency result was “inactive”.

For the compound `CC(=O)[C@H]1CCC2C3CC[C@H]4C[C@H](O)CC[C@]4(C)C3CC[C@@]21C` (stereo not given in full), the Potency entry in assay [2] was “inactive”.

With `C[C@]12CC[C@@H]3[C@@H](CCC4=CC(=O)CC[C@@H]43)[C@@H]1CC[C@@H]2OC(=O)CCc1ccccc1`, the Potency entry in assay [1] was “inactive”.

As to `C=CCN1CC[C@]23CCCCC2[C@H]1Cc1ccc(O)cc13` (stereo not given in full), the Potency entry in assay [1], in assay [3] and in assay [4] was “inactive” throughout.

As to `O=[N+]([O-])c1ccc([As](=O)(O)O)cc1`, the Potency entry in assay [2], in assay [1], in assay [3] and in assay [4] was “inactive” in each case.

Consider `NC1CCc2cc(O)c(O)cc2C1` (stereo not given), for which the Potency entry in assay [2] was “inactive”.

In the case of `NC(CCP(=O)(O)O)C(=O)O` (stereo not given), the Potency entry in assay [2] is “inactive”.

Turning to `CC(C)NC(C)Cc1ccc(I)cc1` (stereo not given), the Potency in assay [2] is 8.91 µM (active). The Potency result in assay [1], in assay [3] and in assay [4] was “inactive” in each case.

`O=C(O)Cc1cnc[nH]1`: the Potency entry in assay [2] was “inactive”.

For `O=C(O)c1ccccc1O`, the Potency result in assay [1] is “inactive”.

With `CC(O)CN1CCN(CC(=O)[O-])CCN(CC(=O)[O-])CCN(CC(=O)[O-])CC1.[Gd+3]` (stereo not given), in assay [1], the Potency result was “inactive”.

For `COC(=O)[C@@H](N)CCCN=C(N)N[N+](=O)[O-]`, the Potency result in assay [1], in assay [3] and in assay [4] was “inactive” throughout.

With `CC(=O)NCCc1c[nH]c2ccccc12`, the Potency entry in assay [2] was “inactive”.

As to `CCCN1CCC[C@H](c2cccc(O)c2)C1`, the Potency result in assay [2], in assay [1], in assay [3] and in assay [4] was “inactive” in each case.

With `CC[N+]1(CCOC(=O)C(O)(c2ccccc2)c2ccccc2)CCCCC1`, the Potency result in assay [2], in assay [1] and in assay [3] was “inactive” each time.

In the case of `c1ccc(C2(c3ccccc3)CC2C2=NCCN2)cc1` (stereo not given), the Potency result in assay [1], in assay [3] and in assay [4] was “inactive” each time.

`NC(CP(=O)(O)O)C(=O)O` (stereo not given): the Potency entry in assay [2] was “inactive”.

Take `CC(C)(C)NC[C@H](O)c1ccc(O)cc1Cl`: in assay [1], the Potency entry was “inactive”.

Take `CCC1(CCC(C)C)C(=O)NC(=O)NC1=O`: the Potency entry in assay [1] was “inactive”.

`C#CC1(O)CCC2C3CCC4=CC(=O)CCC4(C)C3CCC21C` (stereo not given): the Potency entry in assay [1], in assay [3] and in assay [4] was “inactive” each time.

As for `CCCCc1ccc(C(=O)O)nc1`, the Potency entry in assay [2], in assay [1], in assay [3] and in assay [4] was “inactive” throughout.
